# Only some compounds are listed: those with a hit (about 4.7% of all), similar ones and a draw of the others.
# HTT prom inh = Primary qHTS for Identification of Small Molecule Inhibitors of Huntingtin Promoter Activity; HEK293 HTT promoter firefly luciferase reporter, 24 h; Potency, µM (highest dose often 57.5 µM), for inactives: top-dose activity change, negative = inhibition, hits mostly inhibitors; 48,000 tested, 0.93% active; note: potency is the fitted concentration of half-maximal effect; nearly all actives have a fitted effect of over 50% in size
#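 Luminescence was read after Dual-Glo reagent and a 10 min room-temperature incubation. Values were normalized to vehicle (0% activity) and zero RLU (-100% activity). Reporter HEK293 cells had been exposed to compounds (up to 57.5 uM final) for 24 h.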
# FH mod = Identification of activators of human fumarate hydratase by quantitative high-throughput screening; Fumarate hydratase, mitochondrial (Homo sapiens), P07954; FH coupled MDH/diaphorase resazurin fluorescence, 15 min; Potency, µM (doses to about 79.9 µM), for the others: top-dose activity change, negative = inhibition, actives largely listed as inhibitors; 54,000 tested, 0.22% active; AID 1347055, 2019; note: potency is the fitted concentration of half-maximal effect; % is set by controls: 0 for no effect and ±100 for the full control effect; the screen sought activators but most active calls are inhibition curves; nearly all actives have a fitted effect of over 45% in size
# DRV1 agonist = qHTS for Agonists of Human Resolvin D1 Receptor DRV1 | Probable G-protein coupled receptor 32 (Homo sapiens), O75388 | CHO-K1 GPR32 beta-arrestin PathHunter luminescence, 90 min; zero percent set by DMSO-only wells | activation, % at 76.9 µM | 48,000 tested, 2.5% active | AID 1346428, 2018;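 active = activation of at least 60% and not above a set upper limit, about 1 call in 100 departs from these limits; inconclusive = activation of 40% to 60%, or above that upper limit; inactive = activation under 40%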; note: 0% is about no effect
# Target sequence (O75388 whole entry, looked up): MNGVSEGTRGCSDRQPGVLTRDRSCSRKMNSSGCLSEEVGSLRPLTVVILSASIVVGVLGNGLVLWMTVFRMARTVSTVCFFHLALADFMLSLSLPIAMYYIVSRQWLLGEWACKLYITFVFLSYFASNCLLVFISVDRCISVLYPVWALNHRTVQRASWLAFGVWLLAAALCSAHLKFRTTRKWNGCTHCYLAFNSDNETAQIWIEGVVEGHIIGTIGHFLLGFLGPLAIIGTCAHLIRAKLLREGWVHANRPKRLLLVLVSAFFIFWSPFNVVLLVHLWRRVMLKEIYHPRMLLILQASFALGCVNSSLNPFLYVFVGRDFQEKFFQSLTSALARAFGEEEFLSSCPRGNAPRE
#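 Agonism was scored as beta-arrestin recruitment to ProLink-fused GPR32 in stably transfected CHO-K1 cells, giving a chemiluminescent beta-Gal signal; compounds were incubated 90 min at 37 °C.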
# GALC G270D act = A Novel Cell-Based Assay to Identify Small Molecules for B -Galactocerebrosidase. 145M-Twi-hGALC-G270D cells (Twitcher mouse brain line with human GALC G270D), HMU-beta-Gal fluorescence, 48 h. 45,000 tested, 0.1% active. Potency, µM (top dose mostly 57.5 µM), usual class: activators; note: potency is the fitted concentration of half-maximal effect; 0% is about no effect; nearly all actives have a fitted effect of over 65% in size
#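 Fluorescence readout: HMU-β-gal cleavage by mutant GALC (0.1 mM final, citrate/phosphate pH 5.2 with 1 mg/mL taurocholate), stopped with carbonate/bicarbonate plus Triton X-100. Cells: murine Twitcher 145M-Twi expressing human G270D GALC; qHTS for activators.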
# NTMT1 inhibitor = Primary qHTS for Inhibitors of N-terminal methyltransferase 1 (NTMT1): MTaseGlo Assay. N-terminal Xaa-Pro-Lys N-methyltransferase 1 (Homo sapiens), Q9BV86. NTMT1 MTase-Glo SAH luminescence, purified enzyme. Potency, µM (highest dose often 114 µM), without a hit: at the top dose activity change, negative = inhibition, actives largely listed as inhibitors. 59,000 tested, 2.5% active;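 note: potency is the fitted concentration of half-maximal effect; plate controls were DMSO vehicle for no effect and no enzyme for full effect; nearly all actives have a fitted effect of over 65% in size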
# Target sequence (Q9BV86 whole entry, looked up): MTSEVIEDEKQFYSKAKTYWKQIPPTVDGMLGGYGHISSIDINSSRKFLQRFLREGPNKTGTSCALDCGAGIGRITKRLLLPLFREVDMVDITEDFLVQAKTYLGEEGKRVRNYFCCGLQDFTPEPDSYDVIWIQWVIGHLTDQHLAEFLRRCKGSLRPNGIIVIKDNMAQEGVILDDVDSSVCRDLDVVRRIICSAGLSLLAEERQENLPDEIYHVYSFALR
# HTT-AS act = Primary qHTS for Identification of Small Molecule Activators of Huntingtin-Antisense Promoter Activity; HEK293 HTT-AS promoter firefly luciferase reporter, 24 h; response scale: percent change from vehicle, -100% = no light; Potency, µM (top dose mostly 57.5 µM), without a hit: at the top dose activity change, positive = activation, most hits filed as activators; 48,000 tested, 0.24% active; AID 1508624, 2021; note: potency is the fitted concentration of half-maximal effect; nearly all actives have a fitted effect of over 55% in size
#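 HEK293 luciferase promoter-reporter cells (2,500/well) plated 24 h, then compounds added at up to 57.5 uM final for 24 h at 37 °C. Firefly luminescence by Dual-Glo, normalized to vehicle (0%) and zero RLU (-100%).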
# Sfp qHTS opt = qHTS Assay for Inhibitos of Bacillus subtilis Sfp phosphopantetheinyl transferase (PPTase): Chemistry Optimization Followup | AID 540350, 2011 | Potency, µM (doses to about 114 µM), inactives show at the top dose activity change, negative = inhibition, most hits filed as inhibitors | shares compounds with NTMT1 inhibitor | purified Sfp PPTase enzyme activity, qHTS | 230 tested, 78% active
# HM489 growth = qHTS for Inhibitos of Bacillus subtilis Sfp phosphopantetheinyl transferase (PPTase): Chemistry Optimization Followup in B. Subtilis HM489 | 220 tested, 50% active | B. subtilis HM489 (acpS-) growth, BacTiter-Glo, 5 h | Potency, µM (doses to about 114 µM), without a hit: top-dose activity change, negative = inhibition, usual class: inhibitors | shares compounds with NTMT1 inhibitor
# Sfp PPTase gel = Gel-Based Assay for Inhibitos of Bacillus subtilis Sfp phosphopantetheinyl transferase (PPTase): Chemistry Optimization Followup | shares compounds with NTMT1 inhibitor | purified Sfp PPTase, gel-based product detection | Potency, µM (titrated, usually from 250 µM), inactives show top-dose activity change, negative = inhibition, hits mostly inhibitors | 220 tested, 54% active | AID 540355, 2011
# Sfp inh gel = qHTS Assay for Inhibitors of Bacillus subtilis Sfp phosphopantetheinyl transferase (PPTase): Gel Based Assay | shares compounds with NTMT1 inhibitor | purified Sfp PPTase, gel-based product detection | Potency, µM (titrated, usually from 250 µM), inactives show at the highest dose activity change, negative = inhibition, actives largely listed as inhibitors | 45 tested, 90% active | AID 602362, 2012
# Sfp inh SAR2 = qHTS Assay for Inhibitors of Bacillus subtilis Sfp phosphopantetheinyl transferase (PPTase): SAR Round 2 | shares compounds with NTMT1 inhibitor | Potency, µM (doses to about 57.1 µM), for the others: at the top dose activity change, negative = inhibition, actives largely listed as inhibitors | 230 tested, 87% active | purified Sfp enzyme, PPTase activity, qHTS
# hGST A1-1 inh = qHTS Assay for Inhibitors of Bacillus subtilis Sfp phosphopantetheinyl transferase (PPTase): SAR in hGST A1-1. shares compounds with NTMT1 inhibitor. hGST A1-1 enzyme activity counter-screen, qHTS. Potency, µM (titrated, usually from 114 µM), for the others: top-dose activity change, negative = inhibition, actives largely listed as inhibitors. 55 tested, under 10 active. AID 602391, 2012
# HSD17B4 inh = Extended Characterization of HPGD Inhibitors: Counterscreen Against HSD17b4. shares compounds with NTMT1 inhibitor. purified HSD17B4, estradiol/NAD+, NADH fluorescence. Potency, µM (titrated, usually from 57.1 µM), without a hit: top-dose activity change, negative = inhibition, hits mostly inhibitors. 230 tested, 10% active. AID 743187, 2013
# ALDH1A1 inh = Extended Characterization of HPGD Inhibitors: Counterscreen Against ALDH1A1. shares compounds with NTMT1 inhibitor. recombinant ALDH1A1, NADH fluorescence, propionaldehyde/NAD+. Potency, µM (titrated, usually from 57.1 µM), inactives show at the top dose activity change, negative = inhibition, actives largely listed as inhibitors. 230 tested, 93% active. AID 743195, 2013
# Numbers without * were called inactive; i = inactive; ? = inconclusive; nt = no result given; [ ] = remark or other dose. Unless noted, calls come from the whole dose curve; as a rule, active = well fitted curve in the direction sought with a large enough effect; inconclusive = small, poorly fitted or top-dose-only effect, or another doubt; inactive = no such curve, though single readings can be large; an effect the other way counts as inactive or inconclusive.
SMILES,HTT prom inh,FH mod,DRV1 agonist,GALC G270D act,NTMT1 inhibitor,HTT-AS act,Sfp qHTS opt,HM489 growth,Sfp PPTase gel,Sfp inh SAR2,HSD17B4 inh,ALDH1A1 inh,others
COc1cc(-c2ccno2)ccc1S(=O)(=O)N1CCN(c2ccccc2)CC1,-16.8%,-5.1%,-3.9,i,-21.2%,-19.8%,nt,nt,nt,nt,nt,nt,
COc1ccccc1-n1cnc2cc(C(=O)N3CCCCC3)ccc21,nt,nt,nt,nt,11.4%,nt,nt,nt,nt,nt,nt,nt,
CCc1cc2c(c(OCC(F)(F)F)c(C(=O)NC3CCN(C(=O)CO)CC3)n2C)c(=O)n1CC(=O)c1ccccc1,nt,nt,nt,nt,5.6%,nt,nt,nt,nt,nt,nt,nt,
CCC(O)(C(=O)OCc1ccccc1NC(=O)CCC(=O)O)C(C)O (stereo not given),nt,10.8%[53.3 µM],nt,nt,9.6%[29.8 µM],nt,nt,nt,nt,nt,nt,nt,
Cc1ccnc(N(C)C(=S)N2CCN(c3cccc(C(F)(F)F)c3)CC2)c1,nt,nt,nt,nt,-5.5%,nt,?,?,?,?,-17.8%,19.2µM*,
NC1CCC(N[C@@H]2C[C@H]2c2ccccc2)CC1 (stereo not given in full),nt,1.2%,nt,nt,?,nt,nt,nt,nt,nt,nt,nt,
CC(C)c1c(-c2ccccc2)nc2c(C#N)c[nH]n2c1=O,nt,nt,nt,nt,16.4%,nt,nt,nt,nt,nt,nt,nt,
COC(=O)c1cc(NC(=O)c2ccc3c(c2)NC(=O)c2ccccc2S3)cc(C(=O)OC)c1,-19.8%,-1.3%,-18.4,i,?,-9.5%,nt,nt,nt,nt,nt,nt,
Cc1cc(C)nc(NC(=S)N2CCN(c3nc4ccccc4s3)CC2)c1,nt,nt,nt,nt,?,nt,0.373µM*,?,10µM*,0.91µM*,-14.6%,8.57µM*,
Cc1ccccc1C(=O)n1ccc2cc(-c3nc(NC(=O)Cc4ccc5c(c4)OCO5)sc3C)ccc21,nt,nt,nt,nt,5.5%,nt,nt,nt,nt,nt,nt,nt,
Cc1cc(C)nc(NC(=S)N2CCN(c3nsc4ccccc34)CC2)c1,nt,nt,nt,nt,?,nt,3.73µM*,?,6.31µM*,1.02µM*,-9.9%,21.5µM*,
Cc1cc(C)nc(NC(=S)N2CCN(c3ccc(F)c(F)c3F)CC2)c1,nt,nt,nt,nt,?,nt,2.1µM*,21µM*,7.94µM*,1.02µM*,-23.1%,9.61µM*,Sfp inh gel=2.4µM*;hGST A1-1 inh=-2.9%
S=C(Nc1cc(Cl)ccn1)N1CCN(c2cc(Cl)cc(Cl)c2)CC1,nt,nt,nt,nt,nt,nt,37.3µM*,10.5µM*,-58.6%,18.2µM*,11.8%,27.1µM*,
CC1(C)C[C@@H]2[C@H](C1)[C@@]1(C)C[C@]13C(O)OC[C@]3(O)[C@H]2O (stereo not given in full),nt,0.0%,nt,nt,-2.8%[57.5 µM],nt,nt,nt,nt,nt,nt,nt,
Cc1cc(C)nc(NC(=S)N2CCN(c3cccc(S(C)(=O)=O)c3)CC2)c1,nt,nt,nt,nt,?,nt,4.69µM*,15.2%,15.8µM*,2.89µM*,-25.1%,15.2µM*,
Cc1ccnc(NC(=S)N2CCCc3ccc(C(F)(F)F)cc32)c1,nt,nt,nt,nt,-6.3%,nt,2.7%,?,-0.3%,?,?,27.1µM*,Sfp inh gel=-1.6%;hGST A1-1 inh=?
Cc1ccnc(NC(=S)N2CCN(c3cc(C(F)(F)F)cc(C(F)(F)F)c3)CC2)c1,nt,nt,nt,nt,?,nt,2.35µM*,3.32µM*,0.794µM*,0.65µM*,27.1µM*,7.64µM*,Sfp inh gel=0.954µM*;hGST A1-1 inh=?
COC1CC(O[C@H]2CC[C@@]3(C)C(=CC[C@]4(O)C3[C@H](OC(C)=O)[C@@H](OC(=O)c3ccccc3)[C@]3(C)[C@@H](C(C)=O)CC[C@@]34O)C2)OC(C)C1OC1CC(OC)C(OC2CC(OC)C(OC3OC(C)C(OC4OC(CO)C(O)C(O)C4O)C(OC)C3O)C(C)O2)C(C)O1 (stereo not given in full),nt,3.2%[13.5 µM],nt,nt,7.3%[6.45 µM],nt,nt,nt,nt,nt,nt,nt,
Nc1ccn([C@H]2O[C@@H](CO)[C@H](O)[C@H]2O)c(=O)n1,nt,20.5%,nt,nt,16.3%,nt,nt,nt,nt,nt,nt,nt,
Cc1ccc(CN(C)c2nc(-c3ccccc3C(F)(F)F)nc3ccccc23)cc1,nt,nt,nt,nt,8.0%,nt,nt,nt,nt,nt,nt,nt,

# Compound activity deposited in PubChem BioAssay by National Center for Advancing Translational Sciences (NCATS).
